HP1b chromo inh: HP1-beta chromodomain-methylated histone interaction inhibition; AlphaScreen HP1-beta / biotin-H3K9me3 peptide binding; 390,000 compounds, 0.56% hits; Potency, µM (series often up to 114 µM), hits mostly inhibitors; P83916; also: nearly all actives have a fitted effect of over 70% in size
Target sequence (P83916 whole entry, looked up): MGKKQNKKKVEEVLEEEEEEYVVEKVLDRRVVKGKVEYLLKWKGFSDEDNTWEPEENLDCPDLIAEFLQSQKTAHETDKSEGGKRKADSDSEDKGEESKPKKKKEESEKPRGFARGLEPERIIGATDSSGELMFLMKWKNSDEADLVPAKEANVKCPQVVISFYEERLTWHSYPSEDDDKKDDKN
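AlphaScreen: HP1-beta (50 nM) preformed 30 min with biotin-H3(1-18)K9me3 peptide (50 nM) in PBS pH 7.4, 0.01% Tween-20. Compound added for 30 min at RT, then streptavidin donor/nickel chelate acceptor beads (10 ug/mL) for 30 min.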
PLK1 PBD block: blocks phosphopeptide binding to human PLK1 polo-box domain; AID 720504; P53350; Potency, µM, actives largely listed as inhibitors; Plk1 PBD binding of FITC phosphopeptide, fluorescence polarization; 360,000 compounds, 2.8% hits; also: series mostly up to about 57 µM; nearly all actives have a fitted effect of over 65% in size
G9a block: inhibitors of human histone lysine methyltransferase G9a. 350,000 compounds, 8.8% hits. G9a H3K9 monomethylation, AlphaScreen, 2 h. Potency, µM (doses to about 102 µM), usual class: inhibitors; also: nearly all actives have a fitted effect of over 75% in size
Target sequence (Q96KQ7 913-1193 limits assumed): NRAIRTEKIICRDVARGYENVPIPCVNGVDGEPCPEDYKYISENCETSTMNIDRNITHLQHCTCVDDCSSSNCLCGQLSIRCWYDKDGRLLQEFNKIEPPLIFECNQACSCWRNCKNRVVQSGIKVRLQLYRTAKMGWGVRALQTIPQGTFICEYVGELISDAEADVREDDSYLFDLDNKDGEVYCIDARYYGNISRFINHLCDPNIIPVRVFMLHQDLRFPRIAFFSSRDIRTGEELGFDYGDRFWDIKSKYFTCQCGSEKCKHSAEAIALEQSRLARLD
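G9a (20 nM) preincubated 15 min RT with compounds, then 500 nM biotinylated H3K9 peptide and 20 uM SAM added; 2 h RT reaction. Monomethyl-H3K9 product detected by AlphaScreen with anti-H3K9me1 antibody, streptavidin donor and anti-rabbit IgG acceptor beads.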
BAZ2B inh: inhibitors of human BAZ2B bromodomain | AlphaScreen BAZ2B-H3K14Ac peptide displacement | Potency, µM (series often up to 114 µM), hits mostly inhibitors | 360,000 compounds, 4.4% hits | AID 504333; also: nearly all actives have a fitted effect of over 60% in size
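Complex of BAZ2B and biotin-H3K14Ac (50 nM apiece) forms over 30 min at RT, then faces library compounds up to 110 uM for another 30 min; AlphaScreen beads added, 20 min dark incubation, luminescence read.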
Sfp inh: blocks B. subtilis Sfp PPTase activity; Q9F4F7; Biochemical Sfp PPTase activity, qHTS; Potency, µM, most hits filed as inhibitors; 310,000 compounds, 3.5% hits; AID 1490;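 also: the enzyme is Sfp with the accession as filed and its product quenches rhodamine fluorescence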
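Fluorescence-quenching assay: 15 nM Sfp-PPTase preincubated 15 min at room temperature with compound, then 5 uM rhodamine-CoA and 12.5 uM BHQ-2-labelled YbbR peptide added. Fluorescence (ex 525/em 598 nm) read at start and after 30 min; difference gives rate.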
JMJD2A Tudor inh: inhibitors of human JMJD2A Tudor domain; AlphaScreen JMJD2A-Tudor / H3K4me3 peptide binding; Potency, µM (top dose mostly 114 µM), usual class: inhibitors; AID 504339; 390,000 compounds, 4.4% hits; also: nearly all actives have a fitted effect of over 50% in size
Of the large screens only hits and unclear results are named; the others gave an inactive call; ! = repeats disagree. Only some compounds are listed: those with a hit (about 12% of all), similar ones and a draw of the others. Calls follow the shape of the dose curve; as a rule, active = well fitted curve in the direction sought with a large enough effect; inconclusive = small, poorly fitted or top-dose-only effect, or another doubt; inactive = no such curve, though single readings can be large; an effect the other way counts as inactive or inconclusive.

Cc1ccc(S(=O)(=O)N(C)S(=O)(=O)c2ccc(C#N)cc2)cc1	G9a block 44.7µM (no result: HP1b chromo inh, PLK1 PBD block, JMJD2A Tudor inh)
Cc1ccc(C(=O)NNC(=O)c2ccncc2)cc1C	none
N#C/C(=C(/O)CN1CCOCC1)c1nc(-c2ccccc2)cs1	BAZ2B inh inconclusive, JMJD2A Tudor inh inconclusive
Cc1ccc(OCC(O)CN2CCN(CC(O)COC(C)C)CC2)c(C(C)(C)C)c1 (stereo not given)	none
COc1ccccc1NS(=O)(=O)c1cccc(C(=O)N/N=C/c2ccc3c(c2)OCCO3)c1	none
COc1cc(C(Nc2ccc3c(c2)OCO3)C(=O)NC2CCCCC2)cc(OC)c1OC (stereo not given)	G9a block 2.8µM, BAZ2B inh 40µM, Sfp inh 13µM, JMJD2A Tudor inh inconclusive
CCOc1ccc(-c2csc(Cn3c(CN4CCN(C)CC4)nc4ccccc4c3=O)n2)cc1	HP1b chromo inh inconclusive, PLK1 PBD block 24µM, G9a block 22µM, BAZ2B inh inconclusive, Sfp inh inconclusive, JMJD2A Tudor inh 22µM
CC(Oc1ccc(Cl)cc1Cl)C(=O)Nc1ccc(O)cc1 (stereo not given)	G9a block 25µM, BAZ2B inh 50µM, Sfp inh inconclusive
COc1ccc(OCCN(C)Cc2ccccc2)cc1	G9a block inconclusive
CCC(C)(C)NCC(=O)Nc1ccc(OC(F)(F)F)cc1	none
Cc1cc(C)c2c(N)c(C(=O)Nc3ccccc3Br)sc2n1	none (no result: G9a block)
O=C1CS/C(=N\C(=O)N2c3ccccc3Sc3ccccc32)N1	G9a block 5.6µM, BAZ2B inh inconclusive, JMJD2A Tudor inh inconclusive
COCCCN=C1NN=C(c2cc(C)n(-c3ccccc3)c2C)CS1	G9a block 70.8µM, BAZ2B inh inconclusive
COc1ccc(/C(=C/Nc2cccc(Br)c2)C(C)=O)cc1OC	HP1b chromo inh inconclusive, PLK1 PBD block 27µM, G9a block inconclusive, BAZ2B inh inconclusive
CC(=O)Nc1ccc(NC(=O)CN2CCN(c3cccc(C(F)(F)F)c3)CC2)cc1	none
Cc1ccc(NC(=S)/C(=C(\[O-])c2ccc(C)c([N+](=O)[O-])c2)[n+]2ccccc2)cc1C	G9a block inconclusive, BAZ2B inh 56µM (no result: HP1b chromo inh, PLK1 PBD block, JMJD2A Tudor inh)
CSc1nc2sc3c(c2c(=O)n1C1CCCCC1)CCN(C)C3	G9a block 50µM
CCn1c(SCC(=O)c2ccccc2)nc2sc3c(c2c1=O)CCN(C)C3	G9a block 25µM, Sfp inh 50µM, JMJD2A Tudor inh inconclusive
CCOC(=O)c1sc(NC(=O)CCCCl)nc1C	G9a block 50µM
CC#CCN1c2ccccc2[C@]23C[C@@H](C(=O)OC)N(S(=O)(=O)c4c(C)noc4C)C2=NC(C(=O)OC)=C(C(=O)OC)[C@H]13	none (no result: HP1b chromo inh, PLK1 PBD block, G9a block, BAZ2B inh, JMJD2A Tudor inh)
Cc1nnc(NC(=O)C2c3ccccc3Oc3ccccc32)s1	HP1b chromo inh inconclusive, PLK1 PBD block 21µM, G9a block 11µM
Cc1ccc(S(=O)(=O)CC(O)COc2ccc(C#N)cc2)cc1 (stereo not given)	none
CC1=C(C)C(=O)C(N2CCOCC2)=CC1=O	G9a block 45µM, BAZ2B inh inconclusive
CCOc1ccc(NC(=O)C2CCC(CNS(=O)(=O)c3ccc4c(c3)CCCC(=O)N4)CC2)cc1 (stereo not given)	none (no result: PLK1 PBD block, Sfp inh)
Cc1ccnc(NC(=O)CCC(=O)N(CC(=O)NCc2ccccc2)c2ccc3c(c2)OCO3)c1	PLK1 PBD block 3µM
NNc1nc2sc3c(c2c(=O)n1Cc1ccccc1)CCC3	G9a block inconclusive, Sfp inh 32µM
CCOc1ccc(OCC)c(NC(=O)C2CCN(S(=O)(=O)c3ccc4c(c3)CC(C)N4C(C)=O)CC2)c1 (stereo not given)	PLK1 PBD block 30µM, JMJD2A Tudor inh inconclusive
CC1(O)C(=O)C=C2C=C(CCCCOCc3ccccc3)OC=C2C1=O (stereo not given)	none (no result: HP1b chromo inh, PLK1 PBD block, G9a block, BAZ2B inh, JMJD2A Tudor inh)
O=c1oc(-c2ccc([N+](=O)[O-])cc2)nc2ccc(O)cc12	G9a block 40µM, BAZ2B inh inconclusive, JMJD2A Tudor inh inconclusive
Cc1ccc(-n2c(=O)c3ccccc3n(CC(=O)Nc3cccc(C(F)(F)F)c3)c2=O)cc1	none (no result: PLK1 PBD block, Sfp inh)
Cn1c(C(=O)N2CCN(c3ncccn3)CC2)cc2c(=O)n(C)c3ccccc3c21	G9a block 45µM, Sfp inh 40µM
CN(C)c1ccc(C=c2c3cc([N+](=O)[O-])ccc3n3c2cc(-c2ccccc2)[n+]3C)cc1	HP1b chromo inh 11.2µM, PLK1 PBD block 2.67µM, JMJD2A Tudor inh 11.2µM (no result: G9a block, BAZ2B inh, Sfp inh)
CC(=O)Nc1ccc(/C=C/c2nc(-c3ccccc3O)n(-c3ccccc3)n2)cc1	none (no result: PLK1 PBD block, Sfp inh)
C/C(=N\Nc1cccc(C(=O)O)c1)c1cc2ccccc2o1	G9a block 50µM, BAZ2B inh inconclusive, JMJD2A Tudor inh inconclusive
N#C/C(=C\c1ccc(N2CCOCC2)o1)C(=O)NCC1CCCO1 (stereo not given)	none (no result: G9a block)
COc1ccc2nc(NC(=O)c3ccc(-c4cccc([N+](=O)[O-])c4)o3)sc2c1	G9a block inconclusive, BAZ2B inh 79.4µM (no result: HP1b chromo inh, PLK1 PBD block, JMJD2A Tudor inh)
COc1cc2cc(C(c3nnnn3C(C)(C)C)N3CCc4ccccc43)c(=O)[nH]c2cc1OC (stereo not given)	G9a block inconclusive, BAZ2B inh inconclusive, JMJD2A Tudor inh inconclusive
Cn1c(=O)cnc2cnc(OCc3ccccc3)nc21	none (no result: HP1b chromo inh, PLK1 PBD block, BAZ2B inh, JMJD2A Tudor inh)
O=C1Nc2ccccc2/C1=C/c1cccnc1	PLK1 PBD block 27µM
Cc1ccc(Cn2ncc3c(N4CCN(Cc5ccc(Cl)cc5)CC4)ncnc32)cc1	G9a block 35µM
CCN(CC)C(=O)c1sc(NC(=O)c2nc3ncccn3n2)c(C(=O)OC)c1C	G9a block inconclusive, BAZ2B inh inconclusive (no result: PLK1 PBD block, Sfp inh)
CCOc1ccc2[nH]c(=O)c(CN(Cc3ccco3)C(CC)c3nnnn3Cc3ccccc3)cc2c1 (stereo not given)	G9a block 35µM, Sfp inh inconclusive
COc1ccc(S(=O)(=O)N(C)C(C)CCc2ccco2)cc1 (stereo not given)	G9a block 79.4µM
COCC(=O)N1CCC2(CC1)CN(c1cccc(-c3ccccc3)c1)C2	none (no result: HP1b chromo inh, PLK1 PBD block, BAZ2B inh, JMJD2A Tudor inh)
COC(=O)c1cc(NS(=O)(=O)c2ccc(NCc3cccnc3)c(N)c2)cc(C(=O)OC)c1	G9a block 35.5µM
COc1ccc(N2CCN(C(c3ccccc3OC)c3nnnn3C3CCCC3)CC2)cc1 (stereo not given)	HP1b chromo inh inconclusive, G9a block 16µM, BAZ2B inh 45µM, JMJD2A Tudor inh 56µM
COc1ccccc1-n1c(CNC(=O)c2ccc(S(=O)(=O)N3CCOCC3)cc2)n[nH]c1=S	G9a block 8.9µM, BAZ2B inh inconclusive, JMJD2A Tudor inh 20µM
S=C1NC2=C(CCC/C2=C\c2ccc(Cl)cc2)C(c2ccc(Cl)cc2)N1 (stereo not given)	PLK1 PBD block inconclusive, Sfp inh 7.94µM (no result: G9a block)
O=C(Cc1cccs1)Nc1nnc(SCc2cccc3ccccc23)s1	G9a block 45µM, BAZ2B inh inconclusive
COc1ccc(Oc2ncc3nc(C)c(=O)n(Cc4ccc(F)cc4)c3n2)cc1	none (no result: HP1b chromo inh, PLK1 PBD block, BAZ2B inh, JMJD2A Tudor inh)
CS(=O)(=O)c1ccc(Cl)c(NC(=O)COC(=O)COc2ccc3c(c2)CCC3)c1	none (no result: Sfp inh)
O=C(NCCc1ccccc1)C1CCC(CNS(=O)(=O)c2cccc3cccnc23)CC1 (stereo not given)	none
CN(C)c1ccc(CNc2ccccn2)cc1	G9a block inconclusive, BAZ2B inh 50µM, JMJD2A Tudor inh 56µM
